Source: PubChem BioAssay AID1159580 (chemical genetic matrix, 2015)
Among all 5,500 compounds or so, about 2,000 (36%) were called active. Another 18% or so got no clear call; they are omitted. No stated cut-off is given here; in the data, active means normalized growth mostly below about 0.91 (no sharp cut-off); inconclusive means no clear call, values can overlap the other calls; inactive means mostly above about 0.92. The list shows a part of the results.

Test: chemical genetic growth profiling, strain panel (AID 1159580);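 further: tested at 20 µM; growth read once vehicle control cultures reached saturation at 30 °C; 1 = growth at the plate median or of vehicle wells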
Conditions: S. cerevisiae deletion strains, growth OD

Measured: normalized growth

CC1(C)C2CCC1(C)C(O)C2 (stereo not drawn)
inactive: locus YHR030C, strain SLT2, stronger effect = lower value 0.98 | locus YHR079C, strain IRE1, stronger effect = lower value 0.981 | locus YJL095W, strain BCK1, stronger effect = lower value 0.999 | locus YJR066W, strain TOR1, stronger effect = lower value 0.923 | locus YLR113W, strain HOG1, stronger effect = lower value 0.991 | locus YNL183C, strain NPR1, stronger effect = lower value 0.947 | locus YOR231W, strain MKK1, stronger effect = lower value 0.992 | locus YPL256C, strain CLN2, stronger effect = lower value 0.993
